PubChem BioAssay (NCI)
Values joined by “and” are separate entries in the source; they are usually repeats but may differ in a detail not shown here. Equal values may be shown once. The panel holds about 83,000 compounds, 20% with a hit somewhere; the sample as a whole holds those more often.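 Cells were grown in 96-well plates and exposed to the test compound at a single concentration for 48 hours; results are reported as percent growth, with values below 10 considered active.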 Active and inactive are the calls of the source.

How the values were obtained:
Assay in all cases: NCI-60 one-dose screen, 48 h (100 = growth as untreated, 0 = no growth, -100 = all killed)
Conditions in all cases: 10 µM unless noted
NCI-H23 lung = test system: NCI-H23 lung
NCI-H226 lung = test system: NCI-H226 lung
NCI-H322M lung = test system: NCI-H322M lung
HOP-62 NSCLC = test system: HOP-62 NSCLC
NCI-H460 lung = test system: NCI-H460 lung
HOP-92 NSCLC = test system: HOP-92 NSCLC
NCI-H522 lung = test system: NCI-H522 lung
A549/ATCC NSCLC = test system: A549/ATCC NSCLC
786-0 renal = test system: 786-0 renal
COLO 205 colon = test system: COLO 205 colon

Measured: growth

O=C(O)Cc1cc(=O)[nH]n(-c2ccccc2)c1=O
inactive: NCI-H23 lung 108% | NCI-H226 lung 98.1% | NCI-H322M lung 109% | HOP-62 NSCLC 106% | NCI-H460 lung 109% | HOP-92 NSCLC 98% | NCI-H522 lung 95.4% | A549/ATCC NSCLC 95.6% | 786-0 renal 108%

CCC(C)NC(=O)c1ccccc1C (configuration not stated)
inactive: NCI-H23 lung 91.7% | NCI-H226 lung 93.6% | NCI-H322M lung 97.7% | HOP-62 NSCLC 92.1% | NCI-H460 lung 102% | HOP-92 NSCLC 84.5% | NCI-H522 lung 94.2% | A549/ATCC NSCLC 100% | 786-0 renal 95.7% | COLO 205 colon 103%

OCCSc1ccc(Cl)cc1
inactive: NCI-H23 lung 112% and 102% | NCI-H226 lung 116% and 99.3% | NCI-H322M lung 114% and 96% | HOP-62 NSCLC 108% and 76.1% | NCI-H460 lung 108% and 107% | HOP-92 NSCLC 101% and 97.7% | NCI-H522 lung 101% and 76.5% | A549/ATCC NSCLC 104% and 97% | 786-0 renal 108% and 95.7% | COLO 205 colon 117% and 104%

O=C(c1ccc(Cl)cc1)C1C(c2ccccc2)C1[N+](=O)[O-] (configuration not stated)
inactive: NCI-H23 lung 84.6% | NCI-H226 lung 97.2% | NCI-H322M lung 89.8% | HOP-62 NSCLC 98% | NCI-H460 lung 104% | HOP-92 NSCLC 80.9% | NCI-H522 lung 101% | A549/ATCC NSCLC 98.6% | 786-0 renal 98.8% | COLO 205 colon 111%

CC(=O)/C(N=Nc1ccc(S(=O)(=O)c2ccc(N=N/C(C(C)=O)=C(/C)O)cc2)cc1)=C(\C)O
inactive: NCI-H23 lung 97.6% | NCI-H226 lung 114% | NCI-H322M lung 106% | HOP-62 NSCLC 103% | NCI-H460 lung 93.2% | HOP-92 NSCLC 90.3% | NCI-H522 lung 105% | A549/ATCC NSCLC 105% | 786-0 renal 112%

COc1ccc(C(=O)C(O)c2ccc(OC)cc2)cc1 (configuration not stated)
inactive: NCI-H23 lung 98.4% and 92.7% | NCI-H226 lung 92.5% and 96.2% | NCI-H322M lung 96.6% and 102% | HOP-62 NSCLC 109% and 108% | NCI-H460 lung 104% and 105% | HOP-92 NSCLC 96.2% | NCI-H522 lung 102% | A549/ATCC NSCLC 109% and 103% | 786-0 renal 103%

O=c1[nH]c(=O)c2[nH]c(=O)[nH]c2[nH]1
inactive: NCI-H23 lung 92.8% | NCI-H226 lung 93.2% | NCI-H322M lung 101% | HOP-62 NSCLC 105% | NCI-H460 lung 104% | HOP-92 NSCLC 89.9% | NCI-H522 lung 112% | A549/ATCC NSCLC 104% | 786-0 renal 94.2%

COc1cc2oc3cc(=O)cc4oc(-c5ccccc5)cc(c2c2c1CCC(c1ccccc1)O2)c43 (configuration not stated)
inactive: NCI-H23 lung 87.8% | NCI-H226 lung 64.4% | NCI-H322M lung 101% | HOP-62 NSCLC 91% | NCI-H460 lung 76.2% | HOP-92 NSCLC 81.1% | NCI-H522 lung 86.6% | A549/ATCC NSCLC 96.2% | 786-0 renal 110% | COLO 205 colon 98.5%

CC(NC(=O)CCl)c1ccccc1 (configuration not stated)
inactive: NCI-H23 lung 99.9% | NCI-H226 lung 96.3% | NCI-H322M lung 106% | HOP-62 NSCLC 107% | NCI-H460 lung 99.7% | HOP-92 NSCLC 89% | NCI-H522 lung 98% | A549/ATCC NSCLC 104% | 786-0 renal 104%

COC(=O)c1ccccc1Cl
inactive: NCI-H23 lung 103% | NCI-H226 lung 101% | NCI-H322M lung 97.4% | HOP-62 NSCLC 98.3% | NCI-H460 lung 106% | HOP-92 NSCLC 85.3% | NCI-H522 lung 102% | A549/ATCC NSCLC 99.4% | 786-0 renal 102%

CCCCCc1cc[n+](CC(=O)c2ccccc2)cc1
inactive: NCI-H23 lung 96.6% and 92.6% | NCI-H226 lung 96.8% and 89% | NCI-H322M lung 92.4% and 96% | HOP-62 NSCLC 90.5% and 108% | NCI-H460 lung 76.7% and 95.4% | HOP-92 NSCLC 67.7% | NCI-H522 lung 95% and 99.3% | A549/ATCC NSCLC 84.1% and 101% | 786-0 renal 97% and 96.3%

Nc1nc(N)c2cc(S(=O)(=O)c3ccccc3)ccc2n1
inactive: NCI-H23 lung 45% and 40.9% | NCI-H226 lung 63.2% and 79.3% | NCI-H322M lung 43.6% and 41.5% | HOP-62 NSCLC 54.8% and 46.3% | NCI-H460 lung 18.3% and 14.7% | HOP-92 NSCLC 64.9% and 92.5% | NCI-H522 lung 46.2% and 68.9% | A549/ATCC NSCLC 13.4% and 25.7% | 786-0 renal 29.5% and 26.8%
